Assay outcomes as filed in PubChem.
Most compounds without a hit are left out; they make up all but 18% or so of the library.
DT40 TDP1 CPT: DT40-hTDP1 cell growth loss with CPT. chicken DT40 Tdp1-/-;hTDP1 cells + 20 nM CPT, ATP luminescence, 48 h. Potency, µM (doses to about 46.2 µM), without a hit: at the highest dose activity change, negative = growth inhibition, usual class: inhibitors. 12% of 420,000 active; also: potency is read from the fitted curve at half-maximal effect; nearly all actives have a fitted effect of over 55% in size
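Cell growth measured by CellTiter-Glo luminescence after a minimum 48 h, 37 C compound exposure with 20 nM CPT in Tdp1-knockout DT40 cells stably expressing hTDP1, seeded 400/well; qHTS titration format.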
Gal4-VP16 FLuc: Gal4-VP16 reporter inhibition counter-screen; 3.5% of 310,000 active; AID 2546; Drosophila S2 Gal4-VP16 UAS-luciferase, luminescence, 20 h; Potency, µM (titrated, usually from 53.6 µM), for inactives: top-dose activity, negative = inhibition, actives largely listed as inhibitors;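 also: Gal4-VP16 expression switched on by copper sulfate through the metallothionein promoter; potency is read from the fitted curve at half-maximal effect; nearly all actives have a fitted effect of over 50% in size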
RORgamma inh: ROR gamma (mouse) transcription inhibition; Drosophila S2 Gal4-RORgamma UAS-luciferase reporter, 20 h; Potency, µM (doses to about 53.6 µM), without a hit: at the highest dose activity change, negative = inhibition, actives largely listed as inhibitors; P51450; 5.4% of 310,000 active; also: potency is read from the fitted curve at half-maximal effect; nearly all actives have a fitted effect of over 60% in size
Target sequence (P51450 whole entry, looked up, the tested form may be a part): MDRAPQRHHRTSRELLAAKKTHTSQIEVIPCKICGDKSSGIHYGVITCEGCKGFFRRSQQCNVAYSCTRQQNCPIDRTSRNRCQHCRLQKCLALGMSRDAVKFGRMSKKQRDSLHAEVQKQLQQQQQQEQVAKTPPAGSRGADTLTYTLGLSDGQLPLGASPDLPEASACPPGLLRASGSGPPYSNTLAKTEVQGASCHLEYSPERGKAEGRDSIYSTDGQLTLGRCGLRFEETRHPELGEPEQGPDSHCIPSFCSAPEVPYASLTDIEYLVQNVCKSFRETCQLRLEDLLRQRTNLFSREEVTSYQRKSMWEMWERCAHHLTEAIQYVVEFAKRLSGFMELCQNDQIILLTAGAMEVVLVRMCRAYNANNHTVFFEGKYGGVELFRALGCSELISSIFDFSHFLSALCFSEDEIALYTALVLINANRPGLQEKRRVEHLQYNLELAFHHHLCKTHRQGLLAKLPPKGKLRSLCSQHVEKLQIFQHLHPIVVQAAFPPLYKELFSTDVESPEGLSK
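Drosophila Schneider cells stably carrying a metallothionein-driven Gal4 DBD–ROR gamma fusion and a UAS-Photinus luciferase reporter were exposed to compound for 1 hr, then induced with copper sulfate (700 uM final) for 20 hr at ambient temperature before luminescence reading.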
LDHA inh: LDHA (human) enzyme inhibition; 0.15% of 480,000 active; P00338; purified LDHA, NADH/diaphorase-resazurin fluorescence; stronger effect = lower value; activity change, % (values are at about 110 or 230 µM); AID 1347041; in the data active = activity change below about -30%; inconclusive = mostly about -25% to -30%;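 also: plate controls were DMSO wells for no effect and wells without enzyme for full effect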
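Resorufin fluorescence (ex540/em590), read at 0 and 20 min after diaphorase/resazurin addition, reports the NADH left after a 5 min room-temperature reaction of 2 nM human LDH5 with 0.06 mM NADH and 0.2 mM pyruvate.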
TDP1 cell noCPT: qHTS for Inhibitors of human tyrosyl-DNA phosphodiesterase 1 (TDP1): qHTS in cells in absence of CPT. DT40 Tdp1-/- hTDP1 cells, no CPT, ATP luminescence, 48 h. Potency, µM (titrated, usually from 46.2 µM), inactives show at the highest dose activity change, negative = growth inhibition, hits mostly inhibitors. 15% of 420,000 active; also: potency is read from the fitted curve at half-maximal effect; nearly all actives have a fitted effect of over 55% in size
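Stably hTDP1-transfected Tdp1-null chicken DT40 cells were treated with library compounds minus camptothecin and grown for at least 48 hr at 37 °C, after which cellular ATP was quantified by luminescence.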
IL-1B inflam inh: blocks inflammasome-driven IL-1 beta release; THP-1 LPS/ATP IL-1B secretion, AlphaLISA, 16 h; stronger effect = lower value; activity change, % at 57.5 µM; 4.7% of 360,000 active; in the data active = activity change below about -50%; inconclusive = mostly about -30% to -49%
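THP-1 cells pretreated 1 hr with compounds (up to 57.5 uM final), then stimulated with LPS (250 ng/mL final) plus ATP (1.25 mM final); secreted IL-1B measured by AlphaLISA after 16 hr, decreased signal indicating inhibition.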
* hit, by the source's call; ? = inconclusive; · = no result given; ! = repeats disagree; [ ] = dose if it differs, or a comment. Unless noted, calls follow the shape of the dose curve; as a rule, active = well fitted curve in the direction sought with a large enough effect; inconclusive = small, poorly fitted or top-dose-only effect, or another doubt; inactive = no such curve, though single readings can be large; an effect the other way counts as inactive or inconclusive. Unless noted, % is scaled to controls: 0 for no effect and ±100 for the full control effect.

SMILES | DT40 TDP1 CPT | Gal4-VP16 FLuc | RORgamma inh | LDHA inh | TDP1 cell noCPT | IL-1B inflam inh
COC(=O)C1=C(c2ccccc2OCc2ccccc2)C[C@@H]2CC[C@H]1N2C | ? | · | · | -8.0 | 23.1µM* | -15.3
O=C1NCCOC(=O)[C@H](Cc2ccc(F)cc2)CC/C=C/C[C@@H]1CC(=O)N(CCO)Cc1ccccc1 | 16.4µM* | · | · | -6.5 | ? | 29.1
COc1ccc(C/C(=N\OC(C)=O)c2ccc(OC)cc2)cc1 | -4.4% | -5.6% | 10.0% | 0.6 | ? | 13.7
Cn1cccc1/C=C1\C(=O)NC(=O)N(CCC2=CCCCC2)C1=O | 16.4µM* | 5.7% | -0.3% | -1.0 | 13µM* | 33.0
C=C(Cl)CSC(=S)N(CC)CC | 5.17µM* | 6.4% | 17.2% | -3.6 | 3.26µM* | 5.8
O=C1NC(=S)NC(=O)C1=Cc1ccc2c(c1)CCN2CCCCl | ? | 3.8% | 10.7% | -2.9 | 14.6µM* | 12.0
O=C1CC[C@@]2(O)[C@H]3Cc4ccc(O)c5c4[C@@]2(CCN3CC2CC2)[C@@H]1O5 | 12.0% | 2.7% | 4.3% | · | -7.3% | ·
Cc1ccc(N2CCN(C(=O)c3cn(CC4CCCCC4)nn3)C(C)C2)cc1 (stereo unspecified) | 18.4µM* | · | · | 0.8 | ? | -5.4
CCCCCn1c(=O)c(C(=O)Nc2nc3ccccc3[nH]2)c(O)c2ccccc21 | 2.91µM* | 5.2% | -4.2% | -7.7 | 5.17µM* | 14.7
CC(Cl)CCl (stereo unspecified) | · | 1.2% | -1.1% | · | · | ·
COC(=O)C12C/C=C\Cc3ccccc3[C@@H]1CNC2=O (stereo partly specified) | · | -3.0% | -16.7% | · | · | ·
CC(C)CN(C(=O)CN1CC=C(c2ccccc2)CC1)c1c(N)n(CC(C)C)c(=O)[nH]c1=O | ? | 8.0% | -4.2% | -4.3 | 18.4µM* | -5.7
Cc1nc2ccc(Cl)cn2c1P(=S)(N1CCOCC1)N1CCOCC1 | 14.6µM* | -8.1% | -0.4% | -3.7 | ? | 27.4
CC(C)CCn1c(=O)c(C(=O)Nc2ccccc2S(N)(=O)=O)c(O)c2ccccc21 | 4.61µM* | ? | -16.8% | -1.2 | 5.17µM* | 1.8
CCCCCCC(=O)O[C@H]1CC[C@H]2[C@@H]3CCC4CC(=O)C=C(C)[C@]4(C)[C@H]3CC[C@]12C (stereo partly specified) | · | 5.7% | -10.8% | · | · | ·
O=C(CC(O)C(Cl)(Cl)Cl)c1ccccc1 (stereo unspecified) | · | · | · | -0.7 | · | ·
CCC1=Nc2cc(C(=O)N3CCC4(CC3)OCCO4)ccc2Sc2ccc(Br)cc21 | ? | 6.5% | 31.3% | -2.7 | ? | -19.8
CCc1cc2c(s1)-n1c(C)nnc1CN=C2c1ccccc1Cl | ? | · | · | · | -18.8% | ·
O=Cc1ccc(Cl)cc1Cl | · | 8.1% | -3.8% | · | · | ·
C[C@H]1CCC/C=C/C2C[C@H](O)C[C@H]2[C@H](O)/C=C/C(=O)O1 (stereo partly specified) | 0.251µM* | -2.7% | 15.7% | · | 0.355µM* | ·
CC(=O)Oc1ccc2c3c1OC1[C@@H](OC(C)=O)C=C[C@H]4[C@H](C2)N(C)CC[C@]314 (stereo partly specified) | · | 1.5% | 10.4% | · | · | ·
CC(C)=CC1C(C(=O)OCc2coc(Cc3ccccc3)c2)C1(C)C (stereo unspecified) | · | -11.0% | 5.5% | · | · | ·
O=C(Nc1ccc(N2CCOCC2)cc1)C1CCN(S(=O)(=O)c2cccc(C(F)(F)F)c2)CC1 | ? | · | · | 0.8 | ? | 26.2
O=C(O)c1ccccc1SCC(=O)N1c2ccccc2Sc2ccccc21 | -12.8% | 14.1µM* | -12.2% | -5.2 | -2.5% | 16.1
COc1ccc(C(=O)NC(=S)N2C[C@H]3C[C@H](C2)c2cccc(=O)n2C3)cc1OC | -2.6% | -8.7% | -33.6% | 7.5 | 0.4% | 16.8
SMILES | DT40 TDP1 CPT | Gal4-VP16 FLuc | RORgamma inh | LDHA inh | TDP1 cell noCPT | IL-1B inflam inh
CC(=O)N1CCCc2cc(S(=O)(=O)N3CCCC(C(=O)Nc4cccc(F)c4)C3)ccc21 (stereo unspecified) | ? | -4.2% | ? | -0.3 | ? | 2.1
Cc1cc(C)cc(OCCOc2cccc(C=C3C(=O)NC(=O)NC3=O)c2)c1 | 18.4µM* | -22.4% | -44.6% | -8.1 | ? | 14.3
CCOC(=O)C(NC(=O)C(Cc1ccc(N(CCCl)CCCl)cc1)NC(C)=O)C(C)C (stereo unspecified) | 1.3% | 0.3% | 25.9% | -6.5 | 5.6% | 3.3
CC[C@H]1CN2CCc3cc(OC)c(OC)cc3C2C[C@@H]1C[C@H]1NCCc2cc(OC)c(OC)cc21 (stereo partly specified) | 0.13µM* | · | · | 2.4 | 0.0082µM* | -107.6*
NC(N)=Nc1ccc2[nH]c3c(c2c1)C[C@@]1(O)[C@H]2Cc4ccc(O)c5c4[C@@]1(CCN2CC1CC1)[C@H]3O5 | 2.31µM* | · | · | -13.1 | 4.61µM* | ?
Cc1ccccc1C(=O)N1Cc2cnnn2-c2ccccc2C1C#N (stereo unspecified) | -8.5% | · | · | -4.4 | -19.7% | 11.6
CCN(CC)C(=O)[C@@H]1C=C2c3cccc4[nH]cc(c34)C[C@H]2N(C)C1 | 40.1µM* | · | · | · | 40.1µM* | ·
COC(=O)C1=C(c2ccc(OC)c(OC)c2)C[C@@H]2CC[C@H]1N2C(=O)N1CCc2cc(OC)c(OC)cc2C1 | ? | · | · | 2.8 | ? | -4.5
COCCCNC(=S)NCCCNc1nc2cc(C)cc(C)c2cc1C#N | ? | ? | 6.31µM* | -6.4 | ? | ?
CC(=NNC(=S)N1CC2CCC(CC2)C1)c1nccs1 | 0.0206µM* | · | · | -5.2 | 0.0259µM* | -100.2*
CCN[C@]1(c2cccs2)CCCCC1=O | · | -1.2%[17 µM] | 6.2%[2.98 µM] | · | · | ·
Cc1cc([C@@H]2CCCN2C)on1 | · | 3.4% | 13.1% | · | · | ·
Cc1cccn2c(=O)c3cc(C(=O)N4CCC5(CC4)OCCO5)n(C)c3nc12 | 1.16µM* | -12.2% | -26.9% | 0.0 | 1.3µM* | 7.5
C=CCC1=C(C)C(OC(=O)C2C(C=C(C)C)C2(C)C)CC1=O (stereo unspecified) | ? | · | · | · | 24.3µM* | ·
Nc1ncnc2c1nc(Sc1ccc(Cl)cc1)n2[C@@H]1O[C@@H]2COP(O)(=S)O[C@H]2[C@H]1O (stereo partly specified) | · | -9.3% | 10.6% | · | · | ·
O=C(CCCOc1ccc(Cl)cc1Cl)Nc1cc(S(=O)(=O)N2CCOCC2)ccc1N1CCOCC1 | ? | · | · | -2.5 | ? | ?
COC(COC(N)=O)C1=C(N2CC2)C(=O)C(C)=C(N2CC2)C1=O (stereo unspecified) | 0.164µM* | · | · | 33.2 | 0.164µM* | -113.4*
Cc1cccc(CSc2nc3c(cc2C#N)CN(C)CC3)c1 | 6.4% | 9.4% | -5.3% | 0.2 | 1.9% | 5.7
